PubChem BioAssay (NCI)
Compounds without any hit were thinned out: in the full panel of roughly 83,000, 20% have a hit.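 In brief: 96-well plates, 48 h treatment, single concentration, percent growth endpoint.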 Activity calls are given as the source filed them. Rule for the calls: active = growth percent below 10; inactive = the rest.

Legend:
Experiment in all cases: NCI-60 one-dose screen, 48 h (100 = growth as untreated, 0 = no growth, -100 = all killed)
Conditions in all cases: 10 µM unless noted
[1] = test system: NCI-H23 lung
[2] = test system: NCI-H226 lung
[3] = test system: NCI-H322M lung
[4] = test system: HOP-62 NSCLC
[5] = test system: NCI-H460 lung
[6] = test system: HOP-92 NSCLC
[7] = test system: NCI-H522 lung
[8] = test system: A549/ATCC NSCLC
[9] = test system: 786-0 renal
[10] = test system: DU-145 prostate
[11] = test system: K-562 leukemia
[12] = test system: MALME-3M melanoma
[13] = test system: MDA-MB-231 breast
[14] = test system: RXF 393 renal
[15] = test system: SF-268 CNS
[16] = test system: SF-295 CNS
[17] = test system: SF-539 CNS
[18] = test system: UACC-257 melanoma
[19] = test system: M14 melanoma
[20] = test system: COLO 205 colon

| SMILES | growth [1] | growth [2] | growth [3] | growth [4] | growth [5] | growth [6] | growth [7] | growth [8] | growth [9] | growth [10] | growth [11] | growth [12] | growth [13] | growth [14] | growth [15] | growth [16] | growth [17] | growth [18] | growth [19] | growth [20] |
| --- | --- | --- | --- | --- | --- | --- | --- | --- | --- | --- | --- | --- | --- | --- | --- | --- | --- | --- | --- | --- |
| CN(C)S(=O)(=O)c1cccc(-c2nc3sc4c(c3c(=O)[nH]2)CCCC4)c1 | 44.1% (inactive) | 54% (inactive) | 27.2% (inactive) | 42.7% (inactive) | 7.27% (active) | 11.4% (inactive) | 54.7% (inactive) | 25.8% (inactive) | -37.1% (active) | 54.5% (inactive) | 37.9% (inactive) | 17.2% (inactive) | 34.8% (inactive) | 10.7% (inactive) | 64.9% (inactive) | 24.7% (inactive) | 23% (inactive) | 75% (inactive) | 48% (inactive) | – |
| Clc1ccc2c(NCCCCNc3nc(N4CCCCC4)nc4ccccc34)ccnc2c1 | 53.1% (inactive) | 35.8% (inactive) | 6.86% (active) | -11.1% (active) | 6.3% (active) | -35.3% (active) | -18.6% (active) | 16.2% (inactive) | -90.3% (active) | 27.6% (inactive) | – | -81.8% (active) | -51.3% (active) | -62.8% (active) | 19.9% (inactive) | -54.8% (active) | -86.7% (active) | -83.5% (active) | -84.6% (active) | – |
| Cn1c(=O)c2c(nc3n(-c4ccc(Cl)cc4Cl)c(Sc4nc(-c5ccccc5)c(C#N)c(=O)[nH]4)cn23)n(C)c1=O | 65% (inactive) | 56.4% (inactive) | 26.4% (inactive) | 54.8% (inactive) | 13.9% (inactive) | 34.4% (inactive) | 59.6% (inactive) | 20.9% (inactive) | 15.1% (inactive) | 50.5% (inactive) | 84% (inactive) | 45.2% (inactive) | 27.7% (inactive) | 59.1% (inactive) | 61.9% (inactive) | 44.4% (inactive) | 30.6% (inactive) | 99.9% (inactive) | 84% (inactive) | – |
| COc1nc2c(c(=O)n1C)CN(Cc1ccccc1)C=N2 | 103% (inactive) | 109% (inactive) | 128% (inactive) | 94.2% (inactive) | 116% (inactive) | 21.2% (inactive) | 95.1% (inactive) | 87.6% (inactive) | 103% (inactive) | 114% (inactive) | 93.2% (inactive) | – | 119% (inactive) | 109% (inactive) | 106% (inactive) | 109% (inactive) | 116% (inactive) | 94.9% (inactive) | 101% (inactive) | – |
| CC(C)CSc1nc(N)nc2c1ncn2C1OC(CO)C(O)C1O (configuration not stated) | 106% (inactive) | 101% (inactive) | 101% (inactive) | 95.2% (inactive) | 104% (inactive) | 147% (inactive) | 92.6% (inactive) | 102% (inactive) | 121% (inactive) | 115% (inactive) | – | 99.5% (inactive) | 104% (inactive) | 98.7% (inactive) | 99.9% (inactive) | 72.3% (inactive) | 94.7% (inactive) | 104% (inactive) | 116% (inactive) | – |
| CSc1nc(NCCN2CCOCC2)c(C#N)c(-c2cccc([N+](=O)[O-])c2)n1 | 97.1% (inactive) | 106% (inactive) | 92.9% (inactive) | 89.4% (inactive) | 100% (inactive) | 101% (inactive) | 85.7% (inactive) | – | 101% (inactive) | 106% (inactive) | 100% (inactive) | 98.7% (inactive) | 86.3% (inactive) | 103% (inactive) | 96.7% (inactive) | 99.1% (inactive) | 90.3% (inactive) | 98.2% (inactive) | – | 111% (inactive) |
| COc1cc(-c2nc3cc(Cl)c(Cl)cc3[nH]2)ccc1OCC(=O)N=Nc1c(O)[nH]c2ccccc12 | -81.1% (active) | -27.2% (active) | -40.7% (active) | -60.2% (active) | -68% (active) | -67.2% (active) | -64.3% (active) | – | -82.6% (active) | -69.9% (active) | -32.4% (active) | -94% (active) | -82.2% (active) | -75.9% (active) | -34.9% (active) | -87.5% (active) | -87.3% (active) | -60.2% (active) | – | -78% (active) |
| CSc1nc2c(c(=O)[nH]1)C1(C(=O)Nc3ccccc31)c1c(nc(SC)[nH]c1=O)N2 | 105% (inactive) | 94.9% (inactive) | 92.5% (inactive) | 113% (inactive) | 103% (inactive) | 98.8% (inactive) | 123% (inactive) | 100% (inactive) | 103% (inactive) | 105% (inactive) | 112% (inactive) | 93.7% (inactive) | 107% (inactive) | 103% (inactive) | 98.2% (inactive) | 103% (inactive) | 102% (inactive) | 104% (inactive) | 97.2% (inactive) | – |
| CC(=O)c1cc2c(N)c(C(=O)Nc3cccc(F)c3C)sc2nc1C | 94.2% (inactive) | 88% (inactive) | 95.7% (inactive) | 73.8% (inactive) | 83.1% (inactive) | 73.1% (inactive) | 82.1% (inactive) | 56.5% (inactive) | 92.1% (inactive) | 99.1% (inactive) | – | 94% (inactive) | 82.1% (inactive) | 96.6% (inactive) | 94.3% (inactive) | 82.4% (inactive) | 93.5% (inactive) | 74.5% (inactive) | 65.2% (inactive) | – |
| CCCc1cc(=O)n2c(C(=O)Nc3cccc(C(=O)OCC)c3)c(C(=O)Nc3ccc(F)cc3)sc2n1 | 79.8% [30 µM] (inactive) | 89% [30 µM] (inactive) | 97.3% [30 µM] (inactive) | 36.6% [30 µM] (inactive) | 23% [30 µM] (inactive) | -31.5% [30 µM] (active) | 65% [30 µM] (inactive) | 3.58% [30 µM] (active) | 15.1% [30 µM] (inactive) | 79.9% [30 µM] (inactive) | 79.7% [30 µM] (inactive) | 71.9% [30 µM] (inactive) | 47% [30 µM] (inactive) | -27.2% [30 µM] (active) | 57.5% [30 µM] (inactive) | 44.5% [30 µM] (inactive) | 33.9% [30 µM] (inactive) | 64.5% [30 µM] (inactive) | 75.2% [30 µM] (inactive) | – |
| COc1cc2nnc3c4cccnc4[nH]c3c2cc1OC | 89.6% (inactive) | 40.5% (inactive) | 110% (inactive) | 96.9% (inactive) | 25.6% (inactive) | -40.8% (active) | -75.7% (active) | 47.2% (inactive) | 7.43% (active) | 37.6% (inactive) | – | -3.59% (active) | 45.9% (inactive) | – | 19.4% (inactive) | 67.4% (inactive) | 54.9% (inactive) | -33.4% (active) | 81.2% (inactive) | – |
| O=C1/C(=C(/c2ccccc2)N2CCOCC2)Cc2ccccc21 | 54.1% (inactive) | 58.8% (inactive) | 98.3% (inactive) | 81.8% (inactive) | 81% (inactive) | 8.98% (active) | -63.6% (active) | 77.2% (inactive) | 7.77% (active) | -42.4% (active) | 35.2% (inactive) | 9.61% (active) | 8.95% (active) | 42% (inactive) | 11.3% (inactive) | 75.8% (inactive) | -45.6% (active) | 65.4% (inactive) | -34.7% (active) | – |
| COc1cc(/C=C/C(=O)c2c(C)oc3nc[nH]c(=O)c23)cc(OC)c1OC | 68.9% (inactive) | 92.1% (inactive) | 85.8% (inactive) | 101% (inactive) | 83.7% (inactive) | 96.4% (inactive) | 47.7% (inactive) | 81.6% (inactive) | 94.3% (inactive) | 64.8% (inactive) | 45.2% (inactive) | 88.1% (inactive) | 86.7% (inactive) | 66.3% (inactive) | 81.3% (inactive) | 104% (inactive) | 95.7% (inactive) | 73% (inactive) | 75.3% (inactive) | – |
| CCN(CC)c1ccc(-c2cc(-c3cc(OC)c(OC)c(OC)c3)nc(N3CCOCC3)c2C#N)cc1 | 56.2% (inactive) | 8.07% (active) | 52.9% (inactive) | -40.5% (active) | -1.44% (active) | -1.28% (active) | -15.6% (active) | 21.5% (inactive) | 0.298% (active) | 38.8% (inactive) | 1.69% (active) | -12.6% (active) | -10.9% (active) | -9.31% (active) | 39.6% (inactive) | -54.6% (active) | 35.6% (inactive) | -23.5% (active) | -53.9% (active) | – |
| O=C(CN1C(=O)/C(=C/c2ccc(Cl)cc2)SC1=S)NCCCN1CCOCC1 | 97% (inactive) | 95.2% (inactive) | 104% (inactive) | 111% (inactive) | 101% (inactive) | 85.7% (inactive) | 96.9% (inactive) | 104% (inactive) | 111% (inactive) | 102% (inactive) | 94.2% (inactive) | 90.7% (inactive) | 99.3% (inactive) | 105% (inactive) | 93.6% (inactive) | 93.2% (inactive) | 92.8% (inactive) | 101% (inactive) | 113% (inactive) | – |
